The values below come from PubChem BioAssay (NCATS).

Results filed as inconclusive are left out. Values without a mark were called inactive. Activity calls are given as the source filed them. Calls follow the shape of the dose curve; as a rule, active = well fitted curve in the direction sought with a large enough effect; inconclusive = small, poorly fitted or top-dose-only effect, or another doubt; inactive = no such curve, though single readings can be large; an effect the other way counts as inactive or inconclusive.

Experiment [1] has as its target Aldehyde dehydrogenase, mitochondrial (Homo sapiens) (UniProt P05091). The experiment in a line: qHTS for Inhibitors of the Aldehyde Dehydrogenase Family (ALDH2) Primary screen (AID 2061308). Also: nearly all actives have a fitted effect of over 55% in size. Also: potency is read from the fitted curve at half-maximal effect. Conditions: ALDH2 enzyme inhibition qHTS, 1536-well; series mostly up to 56 µM.
Experiment [2] has as its target Retinal dehydrogenase 2 (Homo sapiens) (UniProt O94788). Put plainly: qHTS for Inhibitors of the Aldehyde Dehydrogenase Family (ALDH1A2) Confirmation screens (AID 2061314). Also: nearly all actives have a fitted effect of over 65% in size. Also: potency is read from the fitted curve at half-maximal effect. The note with it: ALDH1A2 enzyme inhibition qHTS confirmation; series mostly up to 45.9 µM. A general note: qHTS replaces the single test concentration by a dilution series.
The target in experiment [3] is Retinaldehyde dehydrogenase 3 (Homo sapiens) (UniProt P47895). Put plainly: qHTS for Inhibitors of the Aldehyde Dehydrogenase Family (ALDH1A3) Primary screen (AID 2061315). Conditions: ALDH inhibition qHTS; series mostly up to 56 µM.
The target in experiment [4] is Aldehyde dehydrogenase 1A1 (Homo sapiens) (UniProt P00352). Put plainly: qHTS for Inhibitors of the Aldehyde Dehydrogenase Family (ALDH1A1) Confirmatory screens (AID 2061316). Also: nearly all actives have a fitted effect of over 65% in size. Also: potency is read from the fitted curve at half-maximal effect. Conditions: ALDH inhibition qHTS; series mostly up to 47.3 µM.

With `Cc1cc(-c2nnc3n2CCCCC3)c(C)n1-c1ccc([N+](=O)[O-])cc1`, the Potency entry in experiment [1] and in experiment [3] was “inactive” throughout. For the same compound, the Potency in experiment [2] is 22.5 µM (active); in experiment [4], 10.1 µM (active).

Take `Cc1cc2c(s1)c1cnn(Cc3c(F)cccc3F)c(=O)c1n2C`: the Potency result in experiment [1] and in experiment [3] was “inactive” in each case.

Regarding `Cc1sc(NC(=O)Cc2ccc3c(c2)OCO3)nc1-c1ccc2c(c1)CCN2C(=O)c1ccccc1Cl`, the Potency result in experiment [1] and in experiment [3] was “inactive” in each case.

Consider `N#Cc1ccccc1CNc1nc2ncc(Br)cc2[nH]1`, for which the Potency result in experiment [1] and in experiment [3] was “inactive” each time.

Take `O=C(Nc1nnc(-c2ccncc2)s1)NC12CC3CC(CC(C3)C1)C2`: the Potency entry in experiment [1] and in experiment [3] was “inactive” in each case.

For `O=C(Nc1ccc(Cl)cc1)c1ccccc1NCc1ccncc1`, the Potency entry in experiment [1] and in experiment [3] was “inactive” throughout.

Turning to `Cc1c(C(=O)OCC2CC2)[nH]c2c1C(=O)CC(c1ccco1)C2` (centres undefined), the Potency result in experiment [1] and in experiment [3] was “inactive” each time. The figures for the Potency in experiment [2] and in experiment [4] were 8.96 µM (active) and 1.59 µM (active), respectively.

Turning to `O=C1c2ccccc2NC(c2ccc(-c3ccc(C(F)(F)F)cc3)o2)N1O` (centres undefined), the figures for the Potency in experiment [1], in experiment [2] and in experiment [4] were 4.47 µM (active), 22.5 µM (active) and 7.12 µM (active), respectively. For the same compound, the Potency entry in experiment [3] was “inactive”.

Take `Cc1ccc(NS(=O)(=O)c2cc3c(cc2N[C@@H](C)CO)NC(=O)CC3)cc1Cl`: the Potency result in experiment [1], in experiment [3] and in experiment [4] was “inactive” in each case. Besides, the Potency in experiment [2] was 22.5 µM (active).

Turning to `COc1ccc(S(=O)(=O)Nc2cc(OC)cc3cccnc23)cc1`, the Potency result in experiment [1] and in experiment [4] was “inactive” in each case. Moreover, in experiment [2], the Potency is 1.42 µM (active).

As for `Fc1ccccc1-c1nc(-c2ccc(-c3nn[nH]n3)cc2)no1`, the Potency result in experiment [1] and in experiment [3] was “inactive” each time.

As for `N#Cc1c(-c2cccc([N+](=O)[O-])c2)no[n+]1[O-]`, the Potency in experiment [1] was 7.94 µM (active); in experiment [2], 5.04 µM (active); in experiment [4], 12.7 µM (active). Further, the Potency result in experiment [3] was “inactive”.

Turning to `Cc1ccc(OCCn2c(CCNC(=O)/C=C/c3ccccc3)nc3ccccc32)cc1`, the Potency result in experiment [1] and in experiment [3] was “inactive” in each case.

As for `COc1ccc(NC(=O)C(OC(=O)CNC(=O)c2ccccc2)c2ccccc2)cc1F` (centres undefined), the Potency result in experiment [1] and in experiment [3] was “inactive” throughout.

On to `O=S(=O)(Nc1cnc2ccccc2c1)c1ccc(NCc2ccc(Br)cc2O)cc1`, for which the Potency result in experiment [1] and in experiment [3] was “inactive” in each case.

For the compound `O=C1CCc2cc([S+](=O)([O-])NC3CCOCC3)ccc2N1`, the Potency result in experiment [1] and in experiment [3] was “inactive” in each case.

For `CC(C)CC(=O)O[C@@H]1OC=C(CO[C@@H]2O[C@H](CO[C@@H]3O[C@H](CO)[C@@H](O)[C@H](O)[C@H]3O)[C@@H](O)[C@H](O)[C@H]2O)[C@H]2C[C@H](O)[C@@H](CO)[C@@H]12`, the Potency entry in experiment [1] and in experiment [3] was “inactive” throughout.

For the compound `COc1cccc(NC(=S)N2CCN(c3cccc(Cl)c3Cl)CC2)n1`, the Potency result in experiment [1] and in experiment [3] was “inactive” in each case.

With `CC[C@H]1OC(=O)[C@](C)(F)C(=O)[C@H](C)[C@@H](O[C@@H]2O[C@H](C)C[C@H](N(C)C)[C@H]2O)[C@](C)(OC)C[C@@H](C)C(=O)[C@@H](C)[C@H]2N(CCCCn3cc(-c4cccc(N)c4)nn3)C(=O)O[C@]12C`, the Potency entry in experiment [1] and in experiment [3] was “inactive” in each case.

On to `CCCn1c(-c2ccc(F)cc2)nc2c(NCCN3CCCC3)nc(C)nc21`, for which the Potency entry in experiment [1] and in experiment [3] was “inactive” in each case.

As to `COc1ccc(O[C@@H]2O[C@H](CO)[C@H](O)[C@H](O)[C@H]2O)cc1`, the Potency entry in experiment [1] and in experiment [3] was “inactive” each time.

In the case of `CCCCNc1nc(C)nc2c1nc(-c1ccccc1)n2CCCN(C)C`, the Potency entry in experiment [1] and in experiment [3] was “inactive” throughout.

With `O=C(Nc1ccccc1)C1CCN(c2ncc(-c3ccc4c(c3)OCCCO4)s2)CC1`, the Potency result in experiment [1] and in experiment [3] was “inactive” each time.

As to `O=C1CCCC2=C1C(c1ccccc1)N=C(Nc1nc3ccccc3o1)N2` (centres undefined), the Potency entry in experiment [1], in experiment [2], in experiment [3] and in experiment [4] was “inactive” throughout.

For `Cc1ccc(-c2cc(C(=O)Nc3ccc(C(=O)O)cc3)c3ccccc3n2)cc1C`, the Potency entry in experiment [1] and in experiment [3] was “inactive” throughout.

With `c1ccc(CNc2ccc(N3CCOCC3)cc2)cc1`, the Potency entry in experiment [1] was “inactive”. Also, the results for the Potency in experiment [2] and in experiment [4] were 12.7 µM (active) and 7.98 µM (active), respectively.

`CC1=C(C(=O)Nc2ccc(C)cc2)C(c2ccccc2Br)N=C(Nc2nc3ccccc3o2)N1` (centres undefined): the Potency entry in experiment [1] and in experiment [3] was “inactive” each time.

For the compound `Cc1scc2c1C(=O)NS2(=O)=O`, the Potency entry in experiment [1] and in experiment [3] was “inactive” each time.

Turning to `CC(=O)Nc1ncc(S(=O)(=O)Nc2cnccc2C(=O)Nc2nc(-c3ccccc3)cs2)s1`, the Potency entry in experiment [1] and in experiment [3] was “inactive” in each case. Moreover, the values for the Potency in experiment [2] and in experiment [4] were 10.1 µM (active) and 20.1 µM (active), respectively.

Regarding `O=C(O)c1ccc(-c2noc(-c3cccc(Cl)c3)n2)cc1`, the Potency result in experiment [1] and in experiment [3] was “inactive” each time.

As for `CN1CCCC1CCNc1ncnc2ccc(-c3ccc4c(c3)OCO4)cc12` (centres undefined), the Potency result in experiment [1] and in experiment [3] was “inactive” in each case.

Regarding `Cn1cncc1CNc1ncnc2ccc(-c3ccc4c(c3)OCO4)cc12`, the Potency result in experiment [1] and in experiment [3] was “inactive” each time.

Consider `CN1CCN(c2cccc(Nc3nn4c(=O)c5ccc(N(C)C)cc5nc4s3)c2)CC1`, for which, in experiment [1], the Potency result is “inactive”. Besides, the Potency in experiment [2] was 14.2 µM (active); in experiment [4] it was 11.3 µM (active).

For the compound `Cc1ccc(NS(=O)(=O)c2cc3c(cc2Cl)NC(=O)CO3)cc1Cl`, the Potency entry in experiment [1] and in experiment [3] was “inactive” throughout.

As to `CCOC(=O)C1CCN(C(=O)C(C)(C)NC(=O)Nc2ccc(Oc3ccccc3)cc2)CC1`, the Potency entry in experiment [1] and in experiment [3] was “inactive” throughout.

Turning to `Cc1ccc(OCCn2c(CCNC(=O)Cc3ccccc3F)nc3ccccc32)cc1`, the Potency entry in experiment [1] and in experiment [3] was “inactive” throughout.
